In PMC5540273 (PLoS ONE, 2017):

Tests used:
Settings in all cases: concentration: 1 μM, replicates: in singlicate; n = 1
[1] = test system: T1, MEK1
T1 construct: gene MAP2K1

[2] = test system: T2, MEK2
T2 construct: gene MAP2K2

[3] = test system: T3, MEK3
T3 construct: gene MAP2K3

[4] = test system: T4, MEK4
T4 construct: gene MAP2K4

[5] = test system: T5, MEK5
T5 construct: gene MAP2K5

[6] = test system: T6, MEK6
T6 construct: gene MAP2K6

[7] = test system: MELK
[8] = test system: MERTK
[9] = test system: MET
[10] = test system: T7, MINK
T7 construct: gene MINK1

[11] = test system: MKK7
[12] = test system: MKNK1
[13] = test system: MKNK2
[14] = test system: T8, MLCK
T8 construct: gene MYLK3

[15] = test system: T9, MLK1
T9 construct: gene MAP3K9

[16] = test system: MLK2
[17] = test system: MLK3
[18] = test system: MRCKA
[19] = test system: T10, MRCKB
T10 construct: gene CDC42BPB

[20] = test system: MST1R
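Note: KINOMEscan kinase panel screen.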

Row | Compound | %Inh [1] | %Inh [2] | %Inh [3] | %Inh [4] | %Inh [5] | %Inh [6] | %Inh [7] | %Inh [8] | %Inh [9] | %Inh [10] | %Inh [11] | %Inh [12] | %Inh [13] | %Inh [14] | %Inh [15] | %Inh [16] | %Inh [17] | %Inh [18] | %Inh [19] | %Inh [20]
1 | NS(=O)(=O)CCc1cccc(Nc2nccc(-c3c(-c4cccc(NC(=O)c5c(F)cccc5F)c4)nn4ccccc34)n2)c1 [GSK336735] | 82% | 76% | 12% | 36% | 99.7% | 47% | 24% | 87% | 83% | 62% | 100% | 0% | 0% | 20% | 0% | 3% | 43% | 92.2% | 96.2% | 62%
2 | CC(C)(C)n1cnc2c(N)ncnc21 [SKF-97359] | 0% | 0% | 39% | 0% | 8% | 0% | 0% | 0% | 0% | 0% | 21% | 54% | 0% | 0% | 0% | 0% | 0% | 0% | 0% | 0%
3 | Fc1ccc(-c2nn3c(OCC(F)(F)F)cccc3c2-c2ccncc2)cc1 [GW514784] | 0% | 0% | 0% | 0% | 20% | 1% | 3% | 0% | 0% | 35% | 0% | 0% | 0% | 0% | 0% | 0% | 0% | 24% | 32% | 13%
4 | O=C(NCCCN1CCOCC1)c1cccc(Nc2nccc(Nc3ccc(Oc4ccccc4)cc3)n2)c1 [GW663929] | 71% | 77% | 7% | 21% | 100% | 11% | 10% | 0% | 0% | 18% | 0% | 0% | 29% | 0% | 0% | 0% | 18% | 4% | 0% | 37%
5 | Cc1cccc(-c2nc(Nc3ccc4ncsc4c3)c3ccccc3n2)n1 [GW867588] | 2% | 3% | 3% | 0% | 12% | 0% | 5% | 0% | 0% | 0% | 0% | 16% | 0% | 0% | 7% | 20% | 1% | 2% | 33% | 0%
6 | CC(=O)Nc1ccc(COc2ccc(Nc3ccnc4cc(-c5ccccn5)ccc34)cc2)cc1.Cl [GW440148] | 51% | 70% | 0% | 0% | 99.5% | 18% | 5% | 11% | 5% | 11% | 0% | 0% | 6% | 5% | 0% | 0% | 0% | 13% | 0% | 56%
7 | Fc1ccc(-c2ncn(CCCN3CCOCC3)c2-c2ccccn2)cc1 [SB-211742] | 6% | 31% | 0% | 0% | 0% | 0% | 18% | 0% | 13% | 0% | 0% | 0% | 0% | 0% | 0% | 27% | 0% | 0% | 0% | 0%
8 | Cc1cn2c(=O)cc(N3CCOCC3)nc2n1Cc1cccc(Cl)c1Cl [GSK2334006] | 11% | 0% | 0% | 17% | 54% | 0% | 17% | 5% | 0% | 0% | 29% | 2% | 10% | 0% | 0% | 2% | 38% | 6% | 8% | 28%
9 | O=C(NCCNc1ccnc(Nc2ccc(F)cc2)n1)Nc1ccccc1F [GSK1379880] | 0% | 0% | 0% | 26% | 30% | 0% | 0% | 7% | 0% | 0% | 0% | 0% | 5% | 0% | 0% | 0% | 0% | 21% | 3% | 50%
10 | N#Cc1c(N2CCOCC2)sc(-c2ccn[nH]2)c1-c1ccc(Cl)cc1 | 5% | 9% | 12% | 0% | 29% | 0% | 0% | 0% | 0% | 12% | 20% | 26% | 0% | 0% | 0% | 5% | 22% | 0% | 0% | 1%
11 | Cc1cccc(Cn2ccn3c(=O)cc(N4CCOCC4)nc23)c1 [GSK2297542] | 0% | 0% | 0% | 23% | 14% | 5% | 8% | 24% | 23% | 7% | 0% | 0% | 3% | 0% | 18% | 0% | 18% | 0% | 6% | 39%
12 | COc1ccc(Nc2nccc(N3CCC(NC(=O)Nc4cc(C)ccc4C)C3)n2)cc1 (stereo not drawn) [GSK1379741] | 0% | 0% | 0% | 14% | 44% | 0% | 0% | 24% | 0% | 0% | 28% | 0% | 5% | 11% | 0% | 0% | 0% | 24% | 0% | 55%
